In the library only some 21% were active in any assay of this set; here they are far more common.
VP16 counter: inhibits Gal4-VP16 luciferase reporter, ROR gamma counter-screen; AID 2546; actives 3.5% (n = 310,000); Drosophila S2 Gal4-VP16 UAS-luciferase, luminescence, 20 h; Potency, µM (highest dose often 53.6 µM), inactives show at the top dose activity, negative = inhibition, hits mostly inhibitors;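 further: Gal4-VP16 expression switched on by copper sulfate through the metallothionein promoter; potency means the concentration at half of the fitted maximal effect; nearly all actives have a fitted effect of over 50% in size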
ELG1 repair inh: blocks ELG1-dependent DNA repair in HEK293T cells; HEK293T ELG1-luciferase reporter, luminescence, 16 h; DNA damage induced by 5-fluorouridine; actives 2.3% (n = 330,000); AID 504467; Potency, µM (series often up to 46.1 µM), for inactives: top-dose activity change, negative = inhibition, actives largely listed as inhibitors; further: potency means the concentration at half of the fitted maximal effect; nearly all actives have a fitted effect of over 55% in size
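DMSO vehicle served as the neutral condition. Each well held 2,000 cells given 5-fluorouridine plus compound; after 16 hr at 37 °C/5% CO2, ONE-Glo was added and luciferase measured 30 min later.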
RORgamma inh: ROR gamma (mouse) transcription inhibition. P51450. Drosophila S2 Gal4-RORgamma UAS-luciferase reporter, 20 h. Potency, µM (titrated, usually from 53.6 µM), for the others: at the top dose activity change, negative = inhibition, actives largely listed as inhibitors. actives 5.4% (n = 310,000). AID 2551; further: potency means the concentration at half of the fitted maximal effect; nearly all actives have a fitted effect of over 60% in size
Target sequence (P51450 whole entry, looked up, the tested form may be a part): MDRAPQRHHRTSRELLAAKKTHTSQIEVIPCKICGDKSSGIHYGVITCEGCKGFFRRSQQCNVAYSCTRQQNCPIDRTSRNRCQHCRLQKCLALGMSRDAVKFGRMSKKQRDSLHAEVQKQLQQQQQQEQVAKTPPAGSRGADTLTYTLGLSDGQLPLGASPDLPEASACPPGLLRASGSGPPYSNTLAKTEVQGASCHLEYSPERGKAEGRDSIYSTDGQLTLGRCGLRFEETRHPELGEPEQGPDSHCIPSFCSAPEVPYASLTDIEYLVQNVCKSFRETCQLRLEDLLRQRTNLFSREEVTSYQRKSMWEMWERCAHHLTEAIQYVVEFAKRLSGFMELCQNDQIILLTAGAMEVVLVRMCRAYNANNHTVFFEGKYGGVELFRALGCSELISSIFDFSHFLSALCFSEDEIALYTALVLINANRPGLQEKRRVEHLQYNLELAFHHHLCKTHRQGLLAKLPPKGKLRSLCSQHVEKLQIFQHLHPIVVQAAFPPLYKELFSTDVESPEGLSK
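Compounds are pin-transferred onto Drosophila Schneider cells expressing a copper-inducible Gal4–ROR gamma transactivation domain fusion. After 1 hr, copper sulfate is added to 700 uM final; luciferase is read 20 hr later.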
DT40 TDP1 CPT: DT40-hTDP1 cell growth loss with CPT; chicken DT40 Tdp1-/-;hTDP1 cells + 20 nM CPT, ATP luminescence, 48 h; Potency, µM (top dose mostly 46.2 µM), inactives show at the highest dose activity change, negative = growth inhibition, hits mostly inhibitors; AID 686979; actives 12% (n = 420,000); further: potency means the concentration at half of the fitted maximal effect; nearly all actives have a fitted effect of over 55% in size
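Chicken DT40 Tdp1-/- cells stably complemented with human TDP1 were seeded at 400 cells/well in medium containing 20 nM camptothecin, exposed to pin-transferred compounds, and grown at 37 °C for at least 48 hr. Viability was read as ATP luminescence.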
IL1B secr inh: inhibitors of inflammasome signaling (IL-1 beta secretion) | THP-1 LPS/ATP IL-1B secretion, AlphaLISA, 16 h; active compounds read low | activity change, % at 57.5 µM | actives 4.7% (n = 360,000) | AID 743279; in the data active means activity change below about -50%; inconclusive means mostly about -30% to -49%
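Secreted IL-1B measured by AlphaLISA bead assay after 16 h compound exposure of THP-1 cells; compounds (final up to 57.5 uM) added 1 h before LPS (250 ng/mL) and ATP (1.25 mM) stimulation; lower signal means less secretion.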
DT40 TDP1 no CPT: qHTS for Inhibitors of human tyrosyl-DNA phosphodiesterase 1 (TDP1): qHTS in cells in absence of CPT | AID 686978, 2013 | DT40 Tdp1-/- hTDP1 cells, no CPT, ATP luminescence, 48 h | actives 15% (n = 420,000) | Potency, µM (highest dose often 46.2 µM), for the others: at the top dose activity change, negative = growth inhibition, hits mostly inhibitors; further: potency means the concentration at half of the fitted maximal effect; nearly all actives have a fitted effect of over 55% in size
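Chicken DT40 Tdp1-/- cells stably complemented with human TDP1 were seeded at 400 cells/well with DMSO in place of 20 nM camptothecin. After compound pinning, cells grew at least 48 hr at 37 °C; viability read by CellTiter-Glo luminescence.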
An asterisk follows results filed as active; u = inconclusive; x = not tested or not shown. Unless noted, the call rests on the fitted dose curve; in most records, active means well fitted curve in the direction sought with a large enough effect; inconclusive means small, poorly fitted or top-dose-only effect, or another doubt; inactive means no such curve, though single readings can be large; an effect the other way counts as inactive or inconclusive. On the % scale 0 is the no-effect control and ±100 the full control effect.

SMILES | VP16 counter | ELG1 repair inh | RORgamma inh | DT40 TDP1 CPT | IL1B secr inh | DT40 TDP1 no CPT
CCC(=O)N1CCc2cc(S(=O)(=O)N3CCCCCC3)ccc21 | 2.3% | 0.0% | 6.1% | -5.9% | -2.6 | -2.2%
Cc1ccc(C)c(NC(=O)COC(=O)c2cccc(S(=O)(=O)N3CCCC3)c2)c1 | x | x | x | -7.4% | 13.5 | -19.2%
Cc1ccc(C)c(Cn2c(SCC(=O)N(C)Cc3ccccc3)nc3ccccc32)c1 | x | x | x | 25.9µM* | x | 25.9µM*
CCc1ccc(-n2c(=O)c3sc4ccccc4c3n(CC(=O)N(CC)Cc3ccccc3)c2=O)cc1 | x | x | x | 18.4µM* | x | 18.4µM*
COC(=O)c1ccc(Oc2nc3c(c(=O)n(C)c(=O)n3C)n2C(C)C)cc1 | x | x | x | u | x | -23.2%
COc1ccc(NC(=O)C(=O)NCC2CCCN2S(=O)(=O)c2cccs2)cc1 (stereo not drawn) | x | -10.8% | x | 2.31µM* | -6.2 | 2.06µM*
CCNc1ncc2nc(-c3cccs3)c(=O)n(C)c2n1 | u | x | -0.7% | 7.3% | x | 2.3%
COc1cc(-c2coc3c(C(=O)NCc4ccccc4)cccc23)ccc1O | x | x | x | 18.4µM* | u | -76.5%
NC(=O)c1cccc(-c2ccnc3c2CC(C(=O)Nc2ccccc2)O3)c1 (stereo not drawn) | x | x | x | -14.6% | -16.6 | -9.8%
Cc1c(Cl)cccc1NC(=O)NCc1ccc(F)cc1 | -6.6% | u | 0.3% | -23.6% | -21.2 | -18.4%
Cc1ccc(NC(=O)c2cc3ccccc3cc2O)cc1 | u | u | -25.4% | 16.4µM* | -9.2 | u
Cc1cc(C)cc(NC(=O)CCS(=O)(=O)c2cccc3nsnc23)c1 | x | x | x | -4.6% | x | 8.5%
COc1cc(NC(=O)C2CC(c3ccccc3Cl)=NO2)cc(OC)c1OC (stereo not drawn) | 15.8µM* | u | u | 16.4µM* | -11.3 | 23.1µM*
Cc1onc(-c2ccccc2Cl)c1C(=O)NCC(=O)O | -5.6% | -2.7% | -5.4% | -10.5% | 44.5 | 10.6%
CN(C)C(=O)c1cnc(Sc2ncc(C(F)(F)F)cc2Cl)n1C | -1.6% | -17.6% | u | 8.2µM* | 35.3 | 8.2µM*
CCCC1=C(C(=O)OCC)C(c2cc(Cl)cc(OC)c2OCc2ccccc2)NC(=O)N1 (stereo not drawn) | 1.6% | -10.3% | 1.8% | u | u | u
Cc1ccc(OCC(=O)OC2=C(C(=O)c3ccccc3)N(C)S(=O)(=O)c3ccccc32)cc1 | x | x | x | u | x | 4.11µM*
O=C1CCN(Cc2ccc([N+](=O)[O-])cc2)CCN1[C@H](CO)c1ccccc1 | 7.9% | -3.0% | 18.3% | u | -2.7 | -9.0%
Cc1cc(C)nc(-n2nc(C)c3c2NC(=O)CC3c2cc(F)ccc2F)n1 (stereo not drawn) | x | x | x | u | x | 23.1µM*
C[C@@H]1CN([C@@H](C)CO)C(=O)c2cc(N(C)C)ccc2O[C@@H](C)CCCCO[C@@H]1CN(C)S(=O)(=O)c1cccs1 | x | x | x | 18.4µM* | 25.7 | 16.4µM*
Cc1ccc(-c2nc3ccc(Cl)cn3c2Cc2cccc(F)c2)cc1 | x | x | x | 20.6µM* | -14.1 | u
COc1cccc(C(C(=O)NCc2ccccc2)N2CCN(CCN3CCOCC3)CC2)c1OC (stereo not drawn) | x | x | x | -6.2% | -0.2 | -2.5%
O=[N+]([O-])c1ccc(NCCOc2ccccc2Cl)nc1 | -13.4% | 26.3% | u | -24.1% | -65.6* | -19.7%
[O-]/[N+](=N\Nc1ccc(Cl)cc1)c1ccccc1 | x | x | x | 0.9% | 7.8 | -27.7%
O=C(CCN1N=C(c2ccccc2)CCC1=O)NCCCN1CCOCC1 | 1.2% | 27.2% | -23.6% | 17.5% | -11.8 | 15.6%
SMILES | VP16 counter | ELG1 repair inh | RORgamma inh | DT40 TDP1 CPT | IL1B secr inh | DT40 TDP1 no CPT
CN(C)c1ccc(-c2nc3cnccn3c2Nc2cccc(C(F)(F)F)c2)cc1 | x | x | x | 25.9µM* | x | u
CC(Cl)C(=O)Nc1cc(C(C)(C)C)nn1-c1ccccc1 (stereo not drawn) | 3.2% | -11.8% | -3.3% | 1.6% | -9.3 | -12.7%
O=C(Nc1ccc(N2CCCC2)cc1)c1cccc(-c2cc3ccccc3oc2=O)c1 | 17.6% | -6.2% | 25.6% | 16.4µM* | -22.5 | 23.1µM*
OC(CNC1CCCC1)COc1ccc(Cl)cc1 (stereo not drawn) | -1.6% | -0.7% | -34.3% | u | u | u
O=C(CN1CCN(C(=O)c2ccco2)CC1)Nc1cc(S(=O)(=O)N2CCCC2)ccc1Cl | x | x | x | u | -15.9 | 6.51µM*
O=C(O)CCC/C=C\C[C@@H]1[C@@H](CC[C@@H](O)CCc2ccccc2)[C@H](O)C[C@@H]1O | 3.1% | x | -2.8% | x | x | x
Cc1ccc(S(=O)(=O)n2ccc3c(OCCOCCNCc4ccc(F)cc4)cccc32)cc1 | u | u | -89.0% | u | -88.5* | 18.4µM*
C#CCN(C[C@H]1[C@H](OC(=O)NCc2ccco2)[C@H](OC(=O)NCc2ccco2)C[C@@H](C(=O)OC)[C@H]1C(=O)OC)S(=O)(=O)c1ccc(C)cc1 | x | x | x | 20.6µM* | -72.1* | u
O=C(NCc1ccccc1Cl)c1ccc(CSCc2ccccc2Cl)o1 | x | x | x | 16.4µM* | x | 20.6µM*
c1ccc(NCCc2ccccn2)cc1 | x | x | x | 10.0% | -9.0 | -21.8%
COc1ccc2c(c1)C1=C(CC2)C(c2ccc(C)cc2)NC(=S)N1 (stereo not drawn) | 2.82µM* | u | 0.708µM* | u | 4.3 | u
CCOC(=O)N1CCC(N2Cc3cccc(C(=O)NCc4ccc(C)cc4)c3C2=O)CC1 | 2.9% | 16.4µM* | 13.2% | u | 5.4 | u
CCCNC(=O)NC(=O)CSc1nc2ccccc2n1CC(C)C | -5.9% | u | u | u | 2.0 | u
COc1ccc(CCNc2nc(-c3ccc(OC)c(OC)c3)cc(C(F)(F)F)n2)cc1OC | x | x | x | 18.4µM* | x | u
CSc1cc(-c2ccccc2)n(Cc2ccc(Cl)cc2Cl)c(=O)c1C#N | 0.1% | 0.6% | -1.8% | 18.4µM* | 28.8 | 23.1µM*

Compound activity: PubChem, National Center for Advancing Translational Sciences (NCATS)
